About 83,000 compounds went through this panel and 20% of them were active in at least one assay; those are over-represented in the sample as a whole.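 Single-concentration screen, 48 h exposure, 96-well plates. Endpoint: percent growth. Below 10 = active.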 A number with no mark means an inactive call. Calls of active or inactive are those of the source.

This passage reports growth results from PubChem BioAssay (NCI).

What all share (test): NCI-60 one-dose screen, 48 h (100 = growth as untreated, 0 = no growth, -100 = all killed)
Holding throughout (details): 10 µM unless noted

Test [1] relates to NCI-H23 lung.
The subject of test [2] is NCI-H226 lung.
The subject of test [3] is NCI-H322M lung.
Test [4] deals with HOP-62 NSCLC.
The subject of test [5] is NCI-H460 lung.
Test [6] relates to HOP-92 NSCLC.
Test [7] relates to NCI-H522 lung.
The subject of test [8] is A549/ATCC NSCLC.
Test [9] concerns 786-0 renal.
Test [10] relates to COLO 205 colon.

For the compound `CCCN(CCC)CN(CCC)CCC`, the growth in test [1] is 96.5%; in test [2] it was 95.3%; in [3], 97.6%; in test [4], 113%; in test [5] it was 107%; in test [6], 91.8%. The growth in [7] was 101%; in test [8] it was 91.1%; in test [9], 94.8%; in [10] it was 116%.

As for `CC/C(=C(\c1ccccc1)c1ccc(OCCNC)cc1)c1ccccc1`, the growth in test [1] was -90.5% (active); in test [2], -84.1% (active); in [3], -99.5% (active); in test [4], -64.2% (active); in test [5], -71.3% (active); in test [6], -85.6% (active). Also, the growth in [7] was -74.9% (active); in test [8] it was -39.2% (active); in test [9], -92.7% (active); in test [10], -85.5% (active).

For `C=C1CCC2C3(C)COC(c4ccc(SC)cc4)OC3CCC2(C)C1C/C=C1/C(=O)OCC1O` (stereo not given), the growth in test [1] is 44.9%; in test [2], 48.7%; in [3], 102%; in test [4] it was 107%; in test [5], 81.8%; in [6], 81.7%. In addition, the growth in test [7] is 73.3%; in [8], 83.6%; in test [9] it was 78.4%; in test [10], 72.3%.

Regarding `CCN(CC)CC(C)(C)C(=O)/C=C/c1ccccc1`, the growth in [1] is 62.1%; in test [2] it was 63.5%; in [3], 67.7%; in test [4] it was 90.6%; in test [5], 32.3%; in test [6], 34.7%. Besides, the growth in test [7] is 60.6%; in [8] it was 80.3%; in test [9], 60%; in [10] it was 53.4%.

On to `CNCc1cccc2c1OCCOCCOCCN(C)S(=O)(=O)c1ccc(cc1)-c1cnc(N)c(n1)C(=O)N2`, for which the growth is 52.6% in [1]; 45.6% in test [2]; 25.5% in test [3]; 79.8% in test [4]; 10.5% in test [5]; 127% in test [6]. Also, the growth is 9.56% (active) in [7], 60.5% in [8], 9.16% (active) in test [9] and 29.8% in test [10].

`CC1=C(C)C(=O)OC([C@](C)(O)[C@]2(O)CC[C@@]3(O)[C@@H]4C[C@H]5O[C@]56CC=CC(=O)[C@]6(C)[C@H]4CC[C@]23COC(=O)c2ccc(C)o2)C1` (stereo not given in full): the growth was -45% (active) in [1]; -20.9% (active) in [2]; -63% (active) in [3]; -73.8% (active) in test [4]; -57.1% (active) in test [5]; -58.7% (active) in test [6]. Also, the growth is -68.7% (active) in test [7], 4.97% (active) in test [8], -64.1% (active) in [9] and -72.1% (active) in [10].

For `O=C1/C(=C/c2ccc(Cl)cc2Cl)CN(S(=O)(=O)c2ccccc2)C/C1=C\c1ccc(Cl)cc1Cl`, the growth is -37.6% (active) in test [1]; 58.3% in [2]; -0.804% (active) in test [3]; -2.25% (active) in test [4]; -24.1% (active) in test [5]; -3.29% (active) in test [6]. The growth in test [7] was -34.1% (active); in test [8], 3.06% (active); in test [9], -81.2% (active); in [10] it was -15.9% (active).

Take `COc1ccc(/C=C/C(=O)c2c(O)c(C)c(O)c3c2OC2=CC(O)=C(C(C)=O)C(=O)[C@]23C)cc1`: the growth in test [1] is -32.9% (active); in [2], -28.2% (active); in test [3], -17.9% (active); in test [4], -40% (active); in test [5], 1.69% (active); in test [6], -18.8% (active). Moreover, the growth in [7] was -32.2% (active); in [8] it was -26.8% (active); in test [9], -29.7% (active); in test [10] it was -74.1% (active).

For `Fc1ccc(Cc2ccc(F)cc2)cc1`, the growth in test [1] is 102%; in test [2] it was 99.9%; in test [3] it was 105%; in test [4] it was 106%; in test [5], 108%; in test [6], 100%. In addition, the growth was 90% in test [7], 103% in test [8], 107% in [9] and 108% in test [10].

For the compound `Clc1ccc(-c2nnc(COc3ccccc3Cl)o2)cc1`, the growth in [1] was 80.6%; in test [2], 93.8%; in test [3], 76.9%; in [4] it was 61.3%; in [5] it was 82.9%; in test [6], 49.2%. The growth in test [7] was 70.9%; in test [8] it was 58.3%; in test [9], 23.3%; in test [10], 90.8%.

Consider `Cc1cc(Nc2nc(N3CCNCC3)nc3ccccc23)n[nH]1`, for which the growth in test [1] is 96.4%; in [2] it was 86.5%; in [3], 91.1%; in test [4] it was 109%; in test [5], 93.4%; in test [6], 80.2%. For the same compound, the growth in test [7] is 76.4%; in [8], 80.8%; in test [9], 76.1%; in test [10], 90.8%.

For `O=C(Nc1cccc2[nH]c(C(F)(F)F)nc12)c1ccc(Br)cc1F`, the growth was 1.94% (active) in [1]; 36.4% in test [2]; 57% in test [3]; 45.3% in test [4]; 15.1% in test [5]; -14.9% (active) in [6]. The growth was -7.83% (active) in test [7], 16.7% in test [8], 35.8% in test [9] and 26% in test [10].

Take `O=C(/C=C/c1cc2ccccc2[nH]c1=O)/C=C/c1cc2ccccc2[nH]c1=O`: the growth in [1] was -41.6% (active); in test [2] it was -30.3% (active); in test [3], 86.9%; in [4] it was 0.443% (active); in test [5], -36.7% (active); in test [6], 68.7%. Also, the growth in test [7] was -51.1% (active); in test [8] it was -8% (active); in test [9], -59.5% (active); in test [10] it was -11.6% (active).

As for `CSc1nc(NCCO)c(C#N)c(-c2cccc(N)c2)n1`, the growth in test [1] is 90.5%; in [2], 92.8%; in [3] it was 97.6%; in [4], 83.7%; in test [5] it was 99.6%; in [6], 95.7%. Also, the growth in test [7] was 87.4%; in [8], 100%; in test [9] it was 103%; in test [10], 108%.

On to `CC1=NNC(=O)C1C` (stereo not given), for which the growth in [1] is 100%; in test [2], 93.5%; in test [3], 585%; in [4], 87.4%; in test [5], 114%; in test [6], 102%. Further, the growth in [7] is 85.9%; in test [8], 98.6%; in test [9] it was 103%; in test [10], 110%.

For the compound `COc1cccc(NC(=O)c2sc3nc4c(cc3c2N)CN(Cc2ccccc2)CC4)c1`, the growth in [1] is 81.2%; in [2], 57.2%; in test [3] it was 74%; in test [4] it was 31.4%; in [5] it was 45.6%; in test [6] it was 42.1%. The growth in [7] is 68%; in [8], 62.1%; in [9], 37.2%; in test [10] it was 78.6%.

`CN1CCOCCOCCOc2ccccc2NC(=O)c2nc(cnc2N)-c2ccc(cc2)S1(=O)=O`: the growth in [1] was 34.5%; in test [2] it was 101%; in test [3], 36.8%; in test [4] it was 92.4%; in [5] it was 34.3%; in test [6], 95.5%. For the same compound, the growth was 43.9% in test [7], 49.8% in test [8], 18% in test [9] and 27.9% in test [10].

Regarding `CN1Cc2c(cc(CN3CCCCC3)n2C)C(c2ccc(Br)cc2)C1` (stereo not given), the growth in test [1] is 84.6%; in test [2] it was 90.7%; in test [3] it was 91.5%; in [4], 91.1%; in [5] it was 96.9%; in test [6], 53.9%. The growth in test [7] is 90.5%; in test [8], 93.8%; in [9], 66.5%; in [10] it was 83.1%.

Regarding `CCCCCCCCCCCCCCCCCCNC(=O)[C@H]1CSC(c2ccc(OC)c(F)c2)N1` (stereo not given in full), the growth is 36.9% in test [1]; -68% (active) in test [2]; 38.4% in [3]; -82.9% (active) in [4]; -67.8% (active) in [5]; 37.8% in test [6]. Moreover, the growth in test [7] is 56.7%; in test [8], 20.9%; in [9], 22.8%; in test [10] it was 102%.

Take `C=C1CCC2C3(C)COC(c4ccc(OC)cc4Br)OC3CCC2(C)C1/C=C/C1=CCOC1=O` (stereo not given): the growth was 52.7% in test [1]; 63.1% in [2]; 97.6% in test [3]; 97.3% in test [4]; 65% in test [5]; 84.8% in test [6]. Further, the growth in [7] was 63.8%; in test [8], 58.2%; in test [9] it was 77.6%; in test [10], 118%.

Take `CC(=O)OCC1OC(OC2=C(CC=C(Cl)Cl)C(=O)c3ccccc3C2=O)C(OC(C)=O)C(OC(C)=O)C1OC(C)=O` (stereo not given): the growth is 105% in test [1]; 85% in [2]; 102% in [3]; 92.7% in [4]; 95.1% in test [5]; -9.2% (active) in test [6]. The growth is 3.88% (active) in test [7], 102% in [8], 102% in [9] and 97.6% in test [10].

On to `CC(=O)C1=C(O)C=C2Oc3c(C(=O)/C=C/c4c(Cl)cccc4Cl)c(O)c(C)c(O)c3[C@]2(C)C1=O`, for which the growth was -37.9% (active) in test [1]; -41.2% (active) in [2]; -25.9% (active) in test [3]; -48.6% (active) in test [4]; 0.581% (active) in test [5]; -24.9% (active) in test [6]. The growth was -30.4% (active) in [7], -46.1% (active) in test [8], -39.3% (active) in [9] and -59.1% (active) in test [10].

On to `COc1ccc(C(=O)c2sc3nc4c(c(C(F)(F)F)c3c2N)CN(C(C)=O)CC4)cc1OC`, for which the growth was 90.5% in test [1]; 78.2% in test [2]; 93.1% in [3]; 87% in test [4]; 95.8% in test [5]; -0.986% (active) in [6]. In addition, the growth in test [7] is 78.5%; in [8], 91%; in test [9], 91.9%; in [10] it was 92.4%.

`O=C(/C=C/c1ccc(Cl)cc1)/C=C/c1cc2ccccc2[nH]c1=O`: the growth in [1] is 68%; in test [2] it was 93.5%; in [3], 105%; in [4] it was 39.4%; in test [5] it was 94.4%; in [6], 92.5%. In addition, the growth was 46.4% in [7], 46.5% in test [8], 88.5% in [9] and 40.8% in [10].

In the case of `CCCCN(CCCC)Cc1c(C)[nH]c2cc(OC)ccc2c1=O`, the growth in test [1] is 107%; in test [2], 103%; in test [3], 113%; in test [4] it was 88.9%; in test [5], 103%; in test [6] it was 65.3%. Further, the growth is 94.6% in test [7], 95.4% in test [8], 105% in test [9] and 101% in [10].

With `CC[C@H](Nc1ncnc(N)c1C(N)=O)c1nc2cccc(NCc3ccc(C(=O)NO)cc3)c2c(=O)n1-c1ccccc1`, the growth was 91.7% in test [1]; 102% in test [2]; 86.9% in test [3]; 78% in test [4]; 79.5% in test [5]; 21.5% in [6]. The growth in test [7] was 35.9%; in test [8] it was 98.2%; in test [9], 90.3%; in [10], 78.3%.

On to `Nc1cc2ccncc2c2ccccc12`, for which the growth in test [1] is 67.7%; in [2], 44%; in test [3], 61.7%; in test [4] it was 79.6%; in test [5] it was 58.2%; in test [6] it was 73.9%. The growth in [7] was 98.4%; in test [8] it was 89.4%; in test [9] it was 78.1%; in test [10], 61.6%.
